Here are results for 40 compounds from PubChem BioAssay (EPA / NIEHS).

Several values for one entry are separate records, joined by “and”; a condition that tells them apart may be missing. Identical values can stand only once. Activity calls are given as the source filed them. Rule for the calls: active = hit-call score of the fitted dose curve at least 0.9, where 1 is the maximum; inactive = score below 0.9.

Read-out in this assay: ABC Transporter (ABCC3), ABCC3 (gene 8714)
As to the kind of experiment: LTEA_HepaRG_ABCC3: Life Technologies and Expression Analysis (LTEA) Assay for ABC Transporter (ABCC3) using HepaRG (AID 2283462). The following applies: mRNA level, 48 h; actives raise or lower the signal. On the procedure: LTEA_HepaRG is a cell based, multiplexed-readout assay that uses HepaRG, a human liver cell line, with measurements taken at 48 hours after chemical dosing on a 96-well plate.LTEA_HepaRG_ABCC3 is one of 102 assay component(s) measured in the LTEA HepaRG cell culture assay. It is a marker of NR mediated transport.Data from the assay component LTEA_HepaRG_ABCC3 was analyzed into 1 endpoint. This assay endpoint, LTEA_HepaRG_ABCC3, was analyzed with bidirectional fitting relative to DMSO as the negative control and baseline of activity. Using a type of inducible reporter, measures of mRNA induction for gain or loss-of-signal activity can be used to understand regulation of transcription factor activity. To generalize the intended target to other relatable targets, this assay endpoint is annotated to the transporter intended target family, where the subfamily is ABC transporter.
A total of 1060 chemcials from the ToxCast library were tested in eight-point concentration-response experiments. Cell culture and cytotoxicity assays were conducted at Thermo Fisher Scientific's Custom Services facility (Madison, WI). A single lot of human HepaRG cells (Thermo Fisher Scientific, Frederick, MD) was used for the cell culture experiments. 96-well format collagen type I coated plates of human HepaRG cells were prepared using established methods. Briefly, cryopreserved HepaRG cells were thawed, plated at a density of approximately 100,000 cells/well in HepaRG Thaw, Plate, and General Purpose media (HPRG770, Thermo Fisher Scientific), and incubated for 48 hours. 0.5% DMSO was selected as vehicle control to balance the requisite need of DMSO in HepaRG cultures to maintain differentiation (for example, baseline metabolism, proportions of hepatocytes vs. cholangiocytes), while enabling further hepatic receptor pathway activation (for example, PXR and CAR) in response to chemical exposure. 48 hours after plating, the culture medium was replaced with HepaRG Serum-Free Incudtion Media. Cells were exposed to each test chemical in duplicate and maintained in CO2 incubators for another 48 hours. Chemical plates were thawed to room temperature and 200x concentrations of treatment groups were prepared. 8-point conentration-reponse curves were made with the highest exposure at 100 uM, followed by half-log dilutions, all in 0.5% DMSO. Each test plate contained variouse controls, induction positive controls (1mM phenobarbital), cytotoxicity positive controls ([…] aflatoxin B1), vehicle controls (0.5% DMSO), and total lysis controls (0.5% DMSO). Cell morphology images were taken using an Essen IncuCyte FLR automated microscope, with six 96-well plates imaged in about 24 minutes. Images were captured and exported and JPEG files. Spent culture media was transfered to black-well plates for the LDH assay, and remaining media was sorted at -80 C for later use. Cells were treated with RLT buffer and frozen until shipped for gene expression analysis. Total RNA was isolated from the cell suspension in 75 uL of Buffer RLT (Qiagen, Germantown, MD 20874) by Quintiles/Expression Analysis (Durham, NC) using a custom isolation procedure. Total RNA from each plate well was transferred to a preamplification plate. Fluidigm's 96.96 Dynamic ArrayTM (Fluidigm, Amsterdam, the Netherlands) technology was used for gene expression analyses by quantitative reverse transcription polymerase chain reaction (qRT-PCR, performed by Quintiles/Expression Analysis, Durham, NC)89. Standard TaqManTM Assays (Applied Biosystems/ThermoFisher Scientific, Foster City, CA) were used to assess the expression of 93 genes selected based on their selectivity and sensitivity to important hepatic receptors known to be modulated by environmental chemicals; importance in human hepatocyte functionality; and hepatotoxicity. […]
Turning to `CCNc1nc(N)nc(Cl)n1`, the compound was called inactive.
Same read-out and setting: the value for `CCOC(=O)C(C)Oc1ccc(Oc2cnc3cc(Cl)ccc3n2)cc1` (stereo not given) was “inactive”; that for `CCN(Cc1c(F)cccc1Cl)c1c([N+](=O)[O-])cc(C(F)(F)F)cc1[N+](=O)[O-]` was “inactive”.
Same read-out and setting: the value for `c1ccc2[nH]c(-c3cscn3)nc2c1` was “inactive”; that for `CCCN(CCC)C(=O)SCC` was “inactive”.
`Cc1nn(C)c(Oc2ccccc2)c1C=NOCc1ccc(C(=O)OC(C)(C)C)cc1`: the AC50 (in general, the concentration giving half of the maximal activity seen) was 1.24 µM (active).
With `CCN(CC)C(=O)c1cccc(C)c1`, the outcome was inactive.
The same measure, in the same setting: the value for `COCCO` was “inactive”.
Still for that read-out and setting: the value for `C[C@]12C[C@H](O)[C@H]3[C@@H](CCC4=CC(=O)CC[C@@]43C)[C@@H]1CC[C@@H]2C(=O)CO` was “inactive”; that for `CCCN(CCC)c1c([N+](=O)[O-])cc(C(F)(F)F)c(N)c1[N+](=O)[O-]` was “inactive”; that for `O=C(O)c1ccccc1` was “inactive”.
`CC(=O)S[C@@H]1CC2=CC(=O)CC[C@]2(C)[C@H]2CC[C@@]3(C)[C@@H](CC[C@@]34CCC(=O)O4)[C@H]12`: the compound was called inactive.
For the compound `CCCCCOC(=O)COc1cc(N2C(=O)C3=C(CCCC3)C2=O)c(F)cc1Cl`, the outcome was inactive.
For `CCCCC(CC)COC(=O)c1ccccc1C(=O)O` (stereo not given), the compound was classed as inactive.
Same read-out and setting: the value for `COC(=O)CSc1cc(N=c2sc(=O)n3n2CCCC3)c(F)cc1Cl` was “inactive”.
Still for that read-out and setting: the value for `O=C(c1ccccc1)C1CCCCC1` was “inactive”; that for `C#C[C@]1(O)CC[C@H]2[C@@H]3CCC4=CC(=O)CC[C@@H]4[C@H]3CC[C@@]21CC` was “inactive”; that for `Oc1ccc(C(c2ccc(O)cc2)C(Cl)(Cl)Cl)cc1` was “inactive”.
The same measure, in the same setting: in the case of `CC(C)(c1ccc(O)cc1)c1ccc(O)cc1` it was “inactive”; in that of `COc1c(Cl)ccc(Cl)c1C(=O)O`, “inactive”.
On to `CC(C)(C)[C@@H](O)[C@@H](Cc1ccc(Cl)cc1)n1cncn1`, for which the compound was classed as inactive.
For `O=C(c1ccc(O)cc1O)c1ccc(O)cc1O`, the compound was classed as inactive.
For the compound `CCCCOCCOCCOCc1cc2c(cc1CCC)OCO2`, the compound was classed as inactive.
On to `CC(=O)[C@H]1CC[C@H]2[C@@H]3CCC4=CC(=O)CC[C@]4(C)[C@H]3CC[C@]12C`, for which the AC50 is 28.2 µM (active).
Take `OB(O)O`: the compound was called inactive.
The same measure, in the same setting: the value for `CCCCOC(=O)C(C)Oc1ccc(Oc2ccc(C(F)(F)F)cn2)cc1` (stereo not given) was “inactive”.
The same measure, in the same setting: the value for `CC1(C)C(C=C(Cl)Cl)C1C(=O)OCc1cccc(Oc2ccccc2)c1` (stereo not given) was “inactive”; that for `CCOC(=O)C(C)Oc1ccc(Oc2nc3ccc(Cl)cc3o2)cc1` (stereo not given) was “inactive”; that for `CC(C)CCCCCCc1ccc(O)cc1` was “inactive”.
For `S=C(S)NCCNC(=S)S.[Mn+2].[S-]C([S-])=NCCN=C([S-])[S-].[Zn+2]`, the AC50 is 717 nM (active) and 898 nM (active) and 1.03 µM (active).
Turning to `CN(C)C(=O)Nc1ccc(Cl)c(Cl)c1`, the compound was classed as inactive.
Still for that read-out and setting: the value for `CCCOC(=O)c1ccc(C(=O)OCCC)nc1` was “inactive”; that for `CCOC(=O)c1ccc(O)cc1` was “inactive”; that for `c1ccc(Nc2ccccc2)cc1` was “inactive”.
As to `O=C(O)C1(C(=O)Nc2ccc(Cl)cc2Cl)CC1`, the call was inactive.
`S=C([S-])NCCNC(=S)[S-].[Mn+2]`: the AC50 is 2.06 µM (active).
The same measure, in the same setting: in the case of `O=C(Nc1ccc([N+](=O)[O-])cc1Cl)c1cc(Cl)ccc1O` it was 3.52 µM (active).
With `CCCCCCC(C)OC(=O)COc1nc(F)c(Cl)c(N)c1Cl` (stereo not given), the call was inactive.
On the same count and under the same terms, the value for `N[C@@H](Cc1cc(I)c(Oc2ccc(O)c(I)c2)c(I)c1)C(=O)O` was “inactive”; that for `CCSC(=O)N(CC(C)C)CC(C)C` was “inactive”.
